Experimental data taken from paper PMC4336329 (PLoS ONE, 2015).
Hit rate of the full screen: of about 310,000 compounds, about 14,000 (4.5%) showed an effect of 50% or more. The effect is printed as a negative number. The list comes from a sample in which strong results are over-represented; it also holds similar structures and randomly drawn compounds.

biological target: human ether-à-go-go-related gene (hERG) potassium channel (human, UniProt Q12809); assay: primary screen, population patch clamp on CHO cells stably expressing hERG; higher = less effect of the substance
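Further: peak tail current of the secondary pulse compared with the same well before compound.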

Sequence of human ether-à-go-go-related gene (hERG) potassium channel (Q12809 whole entry, looked up): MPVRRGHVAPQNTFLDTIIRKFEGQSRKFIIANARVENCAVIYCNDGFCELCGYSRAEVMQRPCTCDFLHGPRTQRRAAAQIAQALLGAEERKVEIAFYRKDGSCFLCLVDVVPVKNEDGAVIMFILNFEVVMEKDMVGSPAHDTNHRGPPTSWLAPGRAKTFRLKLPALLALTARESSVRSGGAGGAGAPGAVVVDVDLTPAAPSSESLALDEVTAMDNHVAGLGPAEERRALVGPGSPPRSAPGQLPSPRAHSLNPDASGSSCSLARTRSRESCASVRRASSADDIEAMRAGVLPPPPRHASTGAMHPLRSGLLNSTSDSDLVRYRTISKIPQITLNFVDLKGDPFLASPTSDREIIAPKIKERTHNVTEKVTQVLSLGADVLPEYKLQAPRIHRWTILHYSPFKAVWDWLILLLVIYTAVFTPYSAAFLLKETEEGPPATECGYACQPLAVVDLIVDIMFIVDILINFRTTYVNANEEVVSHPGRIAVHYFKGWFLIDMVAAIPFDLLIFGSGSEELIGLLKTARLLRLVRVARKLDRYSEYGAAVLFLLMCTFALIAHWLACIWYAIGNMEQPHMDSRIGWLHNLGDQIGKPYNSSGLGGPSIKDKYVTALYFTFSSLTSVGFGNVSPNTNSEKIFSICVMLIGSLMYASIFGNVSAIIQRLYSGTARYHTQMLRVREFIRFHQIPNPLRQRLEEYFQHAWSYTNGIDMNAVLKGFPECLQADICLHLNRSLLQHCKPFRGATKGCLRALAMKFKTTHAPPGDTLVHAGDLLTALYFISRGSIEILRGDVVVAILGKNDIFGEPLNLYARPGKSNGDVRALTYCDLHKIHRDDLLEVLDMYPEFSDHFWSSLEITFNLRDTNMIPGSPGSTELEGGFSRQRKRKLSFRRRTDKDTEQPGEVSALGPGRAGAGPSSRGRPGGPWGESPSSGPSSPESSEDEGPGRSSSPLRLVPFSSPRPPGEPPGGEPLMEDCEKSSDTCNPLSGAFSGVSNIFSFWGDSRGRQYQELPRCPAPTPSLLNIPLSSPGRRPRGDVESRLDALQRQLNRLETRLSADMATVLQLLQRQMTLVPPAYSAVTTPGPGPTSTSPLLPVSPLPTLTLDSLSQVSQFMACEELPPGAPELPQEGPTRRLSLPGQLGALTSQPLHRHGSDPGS

| Compound | hERG current change (%, negative = inhibition) at 10uM [%] |
| --- | --- |
| Cc1ccc(/C=C2/Sc3ccc(C(=O)N4CCC5(CC4)OCCO5)cc3NC2=O)cc1 | 16.1 |
| Cc1ccc(NCC(=O)Nc2cccc(F)c2)cc1S(=O)(=O)N1CCCCCC1 | -22.6 |
| Cc1cc(N2CCC(C(=O)NC3CC3)CC2)nc(-c2ccccc2)n1 | -46 |
| O=C1c2ccccc2C(=O)N1CCSc1nnc(-c2ccco2)n1Cc1ccccc1 | -72.8 |
| CN(C)S(=O)(=O)c1ccc(N2CCCC2)c(C(=O)Nc2ccc(N3CCOCC3)cc2)c1 | -7.91 |
| CCOc1ccc(NC(=O)C(=O)NCCN2CCN(S(=O)(=O)c3ccc(C)cc3)CC2)cc1 | 8.62 |
| CCN1CCC[C@H]1CNC(=O)c1c(O)c(Cl)cc(Cl)c1OC.O=C(O)C(O)C(O)C(=O)O | -13.8 |
| O=C(/C=C/c1ccco1)N/C(=C\c1ccccc1)C(=O)NCCc1nc2ccccc2[nH]1 | -46.3 |
| Cc1ccc(S(=O)(=O)c2cc3c(=O)n4cccc(C)c4nc3n(Cc3ccncc3)c2=N)cc1 | -40.8 |
| Cc1ccc(C(=O)Nc2ccc(Br)c(C(F)(F)F)c2)cc1 | 4.38 |
| COC(=O)c1ccc(OCC(O)CN2CCN(C(=O)c3ccco3)CC2)cc1.O=C(O)C(=O)O (stereo not shown) | -25.3 |
| COc1ccc(S(=O)(=O)Nc2ccc(S(=O)(=O)Nc3nccs3)cc2)cc1 | 19.9 |
| COc1ccc2cc(C(C)=O)c(=O)oc2c1 | -11.4 |
| COc1cc(C2C(C#N)=C(N)Oc3cc(O)ccc32)cc(OC)c1OC (stereo not shown) | 4.91 |
| O=C(C1CC1)N(Cc1ccco1)c1nc(-c2ccccc2)cs1 | -8.62 |
| CCOC(=O)C1CCCN(C(=O)/C=C/c2ccccc2[N+](=O)[O-])C1 (stereo not shown) | -12.6 |
| COc1cc(/C=C/C(=O)OCC(=O)Nc2sc3c(c2C#N)CCC(C)C3)ccc1OCC#N (stereo not shown) | 12.1 |
| CCOc1ccc(COC(=O)C2CC(=O)N(CCc3ccccc3)C2)cc1OC (stereo not shown) | -21.6 |
| O=C(c1ccc(Cn2c(=O)[nH]c3ccsc3c2=O)cc1)N1CCN(c2ccccc2)CC1 | 7.23 |
| COc1ccccc1CN1C[C@@H]2C[C@@H](c3ccc(Cl)cc3)N3CCC[C@@]23C1=O | -44.1 |
| COc1ccc2c(C(=O)c3ccc(Cl)cc3)n(CCCC(N)=O)[n+]([O-])c2c1 | -55.5 |

| Compound | hERG current change (%, negative = inhibition) at 10uM [%] |
| --- | --- |
| CCN(CC)CCCN(C(=O)c1ccc(OC)cc1)c1nc(-c2ccc(OC)cc2)cs1 | -73.7 |
| CN1CCCN(S(=O)(=O)c2cccc(C#N)c2)CC1.Cl | 6.61 |
| CSc1ncc(OCc2ccccc2)c(=O)[nH]1 | 8.39 |
| CC(NC(=O)Nc1cccc(Cl)c1)C(c1cccs1)N1CCCC1 (stereo not shown) | -22.8 |
| CCOc1ccc2[nH]c3c(N4CCN(c5ccccn5)CC4)ncnc3c2c1 | -59.4 |
| O=C(CCN1c2ccccc2Sc2ccccc21)OCc1nnc(-c2ccccc2)o1 | 5.92 |
| CCn1c(SCC(=O)NC2CCCC2)nnc1-c1cccnc1 | 5.55 |
| O=C(Nc1ccc(CN2CCOCC2)cc1)c1ccc(N2CCCC2)c([N+](=O)[O-])c1 | -21.4 |
| O=C(Nc1ccc2c(c1)OCO2)N1CCN(c2cccc(C(F)(F)F)c2)CC1 | -1.15 |
| CCCCn1c(CCCNC(=O)CC)nc2ccccc21 | -37.3 |
| Cc1ccc(CNC(=O)CN2C(=O)COc3ccc(S(=O)(=O)N4CCCCC4)cc32)o1 | 16 |
| CC(C)Oc1ccc(CNCCC2(C(C)C)CCOC(C)(C)C2)cc1 (stereo not shown) | -45.4 |
| Brc1ccc(-c2csc3[n+]2CCCCC3)cc1.[Br-] | -6.25 |
| Cc1cc(NC(=O)CSc2ncnc3c2cnn3-c2ccccc2)no1 | -10.8 |
| Cn1c(=O)[nH]c(=O)c2c1nc(N1CCN(Cc3ccccc3)CC1)n2CCSc1ncccn1 | -25.7 |
| Cc1ccc(-n2nc(C(=O)O)cc2-c2ccccc2)cc1 | 14.5 |
| COc1ccc(N2CCN(C(=O)C3CCCN(c4ncnc5c4nc4n5CCCCC4)C3)CC2)cc1 (stereo not shown) | -68.7 |
| O=C(Nc1ccc(Cl)cc1)N(C1=NCCC1)c1ccc(OC(F)F)cc1 | -8.02 |
| Cc1cc(S(=O)(=O)NCC(C)C)ccc1OCC(=O)NCc1ccco1 | -73.4 |
| COc1ccc(C(=O)C2CCCN(C3Cc4ccccc4C3)C2)c(OC)c1 (stereo not shown) | -76.5 |
| O=C(CSc1nc(-c2cccs2)nc2ccccc12)NC1CCS(=O)(=O)C1 (stereo not shown) | 6.45 |

| Compound | hERG current change (%, negative = inhibition) at 10uM [%] |
| --- | --- |
| Cc1cc(C)n(C(=O)CNC(=O)C2COc3ccccc3O2)n1 (stereo not shown) | 14.5 |
| CCS(=O)(=O)N1CCC(N2CCN(c3ccccc3)CC2)CC1 | -10.9 |
| CCOc1ccc(NC(=S)NCCCN2CCOCC2)cc1 | 10.7 |
| O=C1C(Oc2ccc(Cl)cc2)C(c2ccc3c(c2)OCO3)N1CC1CCCO1 (stereo not shown) | -28.3 |
| COc1ccc(CC2(CO)CCN(Cc3ccc(NC(C)=O)cc3)CC2)cc1 | -57.4 |
| CCOC(=O)C1(CCCc2ccccc2)CCN(C(=O)CSC)CC1 | -24.1 |
| S=C(NCCN1CCCCC1)Nc1ccccc1 | 0.941 |
| COc1ccc(C2c3c(ncn(CCCN4CCOCC4)c3=N)Oc3ccc4ccccc4c32)cc1OC (stereo not shown) | -51.3 |
| O=C(N/C(=C/c1ccccc1Cl)C(=O)N1CCCC1)c1ccccc1 | -5.15 |
| CC(=O)N1CCN(C(=O)CCc2nc3sc4c(c3c(=O)[nH]2)CCCC4)CC1 | 5.61 |
| Fc1ccccc1Cc1noc(CN2CCN(C/C=C/c3ccccc3)CC2)n1 | -74 |
| CC1CN(c2ccc([N+](=O)[O-])nc2)CC(C)O1 (stereo not shown) | -21.6 |
| CCN(C(=O)CSc1nc2ccccc2c(=O)n1C(C)COC)C1CCS(=O)(=O)C1 (stereo not shown) | -22.8 |
| Cc1cc(C(=O)CSc2nc(N)cc(N)n2)c(C)n1-c1cccc(C(F)(F)F)c1 | -64.4 |
| CCOC(=O)C1CCN(Cc2ccccc2C)CC1 | 0.665 |
| O=C(N/N=C/c1cccnc1)c1ccccc1OCc1ccc(Cl)cc1 | -38.4 |
| Cc1ccc(NC(=S)N(CCCN2CCC(C)CC2)Cc2ccco2)cc1 | -72 |
| Cc1cc(=O)oc2cc(OC(C)C(=O)NC3CCCC3)ccc12 (stereo not shown) | -33.4 |
| CCN1CCN(CCC(=O)Nc2ccccc2)CC1 | 8.58 |
| CN(CCc1ccccn1)C(=O)CCC1CCCN(C(=O)NC2CCCCC2)C1 (stereo not shown) | 17.4 |
| CCOC(=O)C1(CCCc2ccccc2)CCN(C(=O)c2ccoc2)CC1 | -54.3 |

| Compound | hERG current change (%, negative = inhibition) at 10uM [%] |
| --- | --- |
| COc1cc(CN2CCN(c3cccc(C)c3C)CC2)cc([N+](=O)[O-])c1O | 23.5 |
| COc1ccc(C)cc1S(=O)(=O)NCC(c1cccnc1)N1CCc2ccccc2C1 (stereo not shown) | -25.3 |
| Cc1ccc2nc3c(nc2c1C)C(O)=C3O | 6.68 |
| CC(=O)Nc1ccc(CN2CCN(CC(C)C)C(CCO)C2)cc1 (stereo not shown) | 2.2 |
| O=C(NCC(=O)N1CCC2(CC1)NCCc1[nH]cnc12)c1ccc2ccccc2c1 | 11.7 |
| CC(Oc1ccc2ccc(=O)oc2c1)C(=O)NC1CCN(Cc2ccccc2)CC1 (stereo not shown) | -75 |
| CC(C)(c1ccccc1)c1ccc(OCCCN2CCNCC2)cc1.O=C(O)C(=O)O | 3.19 |
| COc1ccc(C(=O)Nc2ccccc2C(N)=O)cc1 | -18.9 |
| COc1cc2c(C(=O)NCCCN3CCN(c4cccc(Cl)c4)CC3)cn(C)c(=O)c2cc1OC | -46 |
| CC1CCCC(C)N1CCCNC(=O)Cn1cc2c(n1)CCCC2 (stereo not shown) | -3.99 |
| Cc1csc(NC(=O)c2ccc(C)s2)n1 | 6.99 |
| CN1CCN(Cc2nc3c(c(=O)[nH]c(=O)n3C)n2CCc2ccccc2)CC1 | -28.1 |
| Cl.Clc1ccc(SCCOCCN2CCc3ccccc3C2)cc1 | -53.7 |
| CS(=O)(=O)N(CC(=O)NCCSCc1ccccc1Cl)c1ccccc1F | -35.4 |
| Cc1ccsc1CN(C)C(=O)C1CCC(=O)N(CCc2cccc(F)c2)C1 (stereo not shown) | -35.9 |
| COc1ccc(C2Nc3ccccc3C(=O)N2NC(C)=O)c(OC)c1 (stereo not shown) | 14.3 |
| O=C(NC1CCOCC1)C1CCC(=O)N(Cc2cccc(C(F)(F)F)c2)C1 (stereo not shown) | 13.7 |
| COc1cc(-c2nc3cccc(C)n3c2NCC2CCCO2)ccc1O (stereo not shown) | -51.4 |
| Cc1ccc(C)c(NS(=O)(=O)c2ccc(OCC(=O)N3CCOCC3)cc2)c1 | -7.34 |
